“And” between values parts separate entries of the source, which are not always exact repeats. Equal entries are not always repeated. Results filed as inconclusive are left out. More than one record can exist for a structure, and the calls need not agree. The source made the active and inactive calls. The calls were made as follows: active = hit-call score of the fitted dose curve at least 0.9, where 1 is the maximum; inconclusive = response in the unintended direction; inactive = score below 0.9.

The term AC50 denotes the concentration giving half of the maximal activity seen.

human Opioid Receptor Mu (Opiate Mu), OPRM1 (gene 4988), sequence (P35372 whole entry, looked up): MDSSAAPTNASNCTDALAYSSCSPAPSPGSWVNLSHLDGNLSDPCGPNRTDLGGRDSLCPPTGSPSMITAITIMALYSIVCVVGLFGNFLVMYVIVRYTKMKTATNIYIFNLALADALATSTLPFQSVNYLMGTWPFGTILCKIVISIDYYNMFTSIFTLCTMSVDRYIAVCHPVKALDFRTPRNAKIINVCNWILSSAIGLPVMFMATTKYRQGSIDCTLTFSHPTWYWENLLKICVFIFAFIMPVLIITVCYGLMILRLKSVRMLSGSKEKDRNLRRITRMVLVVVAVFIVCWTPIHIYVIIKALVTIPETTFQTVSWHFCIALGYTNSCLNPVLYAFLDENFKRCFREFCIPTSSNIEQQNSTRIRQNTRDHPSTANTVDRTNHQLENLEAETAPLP

The assay has as its target human Opioid Receptor Mu (Opiate Mu), OPRM1 (gene 4988) (UniProt P35372). As to the kind of experiment: NVS_GPCR_hOpiate_mu: NovaScreen (NVS) G Protein-Coupled Receptor Assay for human Opioid Receptor Mu (Opiate Mu) (AID 2283290).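 Also: hits lower bound tracer signal versus DMSO meaning displacement of the ligand.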 On the procedure: NVS_GPCR_hOpiate_mu is a biochemical, single-readout assay that uses extracted gene-proteins from CHO in a cell-free assay. Measurements were taken 2.5 hours after chemical dosing in a 96-well plate.NVS_GPCR_hOpiate_mu is one of one assay component(s) measured or calculated from the NVS_GPCR_hOpiate_mu assay. It is designed to make measurements of radioligand binding, a form of binding reporter, as detected with scintillation counting signals by Filter-based radiodetection technology.Data from the assay component NVS_GPCR_hOpiate_mu was analyzed into 1 assay endpoint. This assay endpoint, NVS_GPCR_hOpiate_mu, was analyzed in the positive analysis fitting direction relative to DMSO as the negative control and baseline of activity. Using a type of binding reporter, loss-of-signal activity can be used to understand changes in the binding as they relate to the gene OPRM1. Furthermore, this assay endpoint can be referred to as a primary readout, because the performed assay has only produced 1 assay endpoint. To generalize the intended target to other relatable targets, this assay endpoint is annotated to the gpcr intended target family, where the subfamily is rhodopsin-like receptor.
Binding assays used specific radioligands (tritiated, iodinated) with non-radioactive competitive displacement ligands in agonist or antagonist protocols (as indicated) and various reference compounds and inhibitors to titrate specific binding to receptors and transporters. Most enzyme assays (CYPs, kinases, phosphatases, proteases, HDACs) used recombinant protein and specific substrates (fluorescence mostly, some colorimetric and radioactive) and inhibitors, followed by a biochemical separation of substrate and product. All assays for the biochemical HTS were initially run in duplicate at a single concentration (10 uM for CYP450 assays and 25 uM for all others). […] Each assay was run with positive and negative controls, and concurrent controls on every plate. The follow-up (secondary) screen tested active chemical-pairs in concentration series, as well as a few additional assays not tested in the primary screen, some selected negative inactives, and several cases re-run in the concentration series for confirmatory purposes.
In the case of `CCC(C)OC(=O)N1CCCCC1CCO` (stereo not given), the compound was classed as inactive.
On to `S=C(S)NCCNC(=S)S.[Mn+2].[S-]C([S-])=NCCN=C([S-])[S-].[Zn+2]`, for which the AC50 is 154 nM (active) and 3.46 µM (active) and 9.37 µM (active); the compound was called inactive.
For `CC(C)(c1ccc(O)cc1)c1ccc(O)cc1`, the outcome was inactive and the half-maximal activity concentration (AC50) was 15.3 µM (active) [middle of 4 runs].
Consider `Oc1ccc(C(c2ccc(O)cc2)C(Cl)(Cl)Cl)cc1`, for which the AC50 was 3.58 µM (active).
With `CCCCCOC(=O)COc1cc(N2C(=O)C3=C(CCCC3)C2=O)c(F)cc1Cl`, the compound was classed as inactive.
For `S=C([S-])NCCNC(=S)[S-].[Mn+2]`, the AC50 is 3.16 µM (active).
The same measure, in the same setting: with `CC(C)CCCCCCc1ccc(O)cc1` the figure was 15.8 µM (active).
Still for that read-out and setting: with `C=CCOC(Cn1ccnc1)c1ccc(Cl)cc1Cl` (stereo not given) the figure was 11.2 µM (active).

These data come from PubChem BioAssay (EPA / NIEHS).
